Screening results (PubChem)
Only some compounds are listed: those with a hit (about 3.6% of all), similar ones and a draw of the others.
D1 ag: human D1 receptor agonism | P21728 | HEK293 T-REx D1 cells, calcium flux, agonist mode | AID 504660 | activation, % at 2 µM | hit rate 1% among 360,000
Target sequence (P21728 whole entry, looked up): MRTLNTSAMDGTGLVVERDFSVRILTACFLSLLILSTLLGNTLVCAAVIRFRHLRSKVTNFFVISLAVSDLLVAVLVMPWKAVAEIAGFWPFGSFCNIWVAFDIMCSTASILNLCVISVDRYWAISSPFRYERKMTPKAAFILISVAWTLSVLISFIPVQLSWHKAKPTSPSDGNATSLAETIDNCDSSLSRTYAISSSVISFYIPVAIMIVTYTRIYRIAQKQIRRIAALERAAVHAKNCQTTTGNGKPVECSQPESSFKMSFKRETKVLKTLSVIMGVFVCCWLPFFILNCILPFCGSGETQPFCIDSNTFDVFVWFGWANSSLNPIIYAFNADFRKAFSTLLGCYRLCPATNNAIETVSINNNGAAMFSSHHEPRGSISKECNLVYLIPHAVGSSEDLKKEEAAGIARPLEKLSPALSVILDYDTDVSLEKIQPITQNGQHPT
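Inducible HEK293 T-REx D1 cells, force-coupled to calcium signalling, were plated at 4000 cells/well with tetracycline and held overnight at 30 C. After no-wash calcium dye loading, compound-evoked calcium rise over 180 s flagged agonists.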
LDHA block: inhibitors of human lactate dehydrogenase A | P00338 | purified LDHA, NADH/diaphorase-resazurin fluorescence; hits give low values | activity change, % (values are at about 110 or 230 µM) | hit rate 0.15% among 480,000 | AID 1347041; in the data active = activity change below about -30%
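Resorufin fluorescence (ex540/em590), read at 0 and 20 min after diaphorase/resazurin addition, reports the NADH left after a 5 min room-temperature reaction of 2 nM human LDH5 with 0.06 mM NADH and 0.2 mM pyruvate.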
D1 antag: blocks dopamine activation of the human D1 receptor; HEK293 TREx D1 cells, calcium flux, dopamine EC80; hits give low values; activity change, negative = inhibition, % at 10 µM; hit rate 3.2% among 360,000; AID 504652; in the data active = activity change below about -30%
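Compound effects on dopamine-evoked calcium signalling were measured in tetracycline-induced HEK293 Trex D1 cells. Dopamine at EC80 followed a 180 s compound pre-read, and fluorescence was tracked kinetically for 180 s more.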
TRHR enhancer: allosteric enhancers of human TRH receptor; hit rate 0.66% among 360,000; enhancement, % at 2 µM; TRHR cells, fluo-8 calcium fluorescence, EC20 TRH enhancement; in the data active = enhancement above about 30%
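TRHR-expressing cells loaded with fluo-8 calcium dye were read kinetically (ex 480/em 530) during compound addition, then stimulated with an EC20 of TRH (10 nM final). Enhancement of the Gq-mediated intracellular calcium response was scored.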
D1 potentiator: human D1 dopamine receptor positive modulation | potentiation, % at 10 µM | P21728 | hit rate 0.036% among 360,000 | HEK293 TREx D1 cells, calcium flux, dopamine EC20 potentiation; in the data active = potentiation above about 30%
TRHR agonist: agonists of human TRH receptor; P34981; activation, % at 2 µM; AID 493084; hit rate 0.18% among 360,000; TRHR cells, calcium flux fluo-8, FDSS agonist mode
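Agonist-mode FDSS calcium read (Ex 480/Em 530, 1 s cycles) in 1536-well TRHR cells with fluo-8 dye, after 10-cycle baseline and 23 nL compound addition; TRH at EC20 (10 nM final) added afterwards for the enhancer phase.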
Numbers stand for hits; . = inactive; / = no result shown. Cut-off read from the data, not from the text of the source, unless noted: active = activation above about 30%; inactive = the rest.

SMILES	D1 ag	LDHA block	D1 antag	TRHR enhancer	D1 potentiator	TRHR agonist
Cc1ccc(C(=O)CCS(=O)(=O)c2ccc(Br)cc2)cc1	.	.	.	.	.	.
COCC(=O)Nc1nnc(-c2ccc(C(C)(C)C)cc2)s1	34.1	.	.	.	.	.
O=C(COc1ccccc1)NCCc1csc(-c2ccc(Cl)cc2)n1	.	.	-49.3	.	.	.
CCSc1nnc2c(n1)OC(c1ccc(OC)c(OC)c1)N(C(C)=O)c1ccccc1-2 (stereo unspecified)	.	.	-30	.	.	.
COC(=O)c1ccccc1NC(=O)Cn1c(=O)n(CCCC(=O)NCCc2ccc(OC)c(OC)c2)c(=O)c2ccccc21	.	.	-31.9	.	.	.
O=C(Oc1ccc2c(c1)O/C(=C\c1ccncc1)C2=O)c1ccccc1	56	.	.	.	.	.
Cc1ccc(S(=O)(=O)N2CCCCC2)cc1C(=O)NCc1ccccn1	.	.	.	.	.	.
CCc1ccccc1NC(=O)c1nc2ccccc2nc1N(CC)CC	/	.	/	/	/	/
Cc1c(C)n2c3c(=O)[nH]c(=O)n(C)c3nc2n1CCNc1ccc(Oc2ccccc2)cc1	/	.	/	/	/	/
O=C(CCC1CCCC1)Nc1cccc2ccccc12	/	.	/	/	/	/
CC1(C)CC(=O)c2sc(NS(=O)(=O)c3ccc([N+](=O)[O-])cc3)nc2C1	.	.	.	.	.	.
Cc1ccc(Sc2ccc(C=O)o2)cc1	/	.	/	/	/	/
Cc1ccc(OCc2nc(C#N)c(NCCCn3ccnc3)o2)cc1	.	.	.	.	.	.
O=C(CCc1ncc(-c2ccccc2F)o1)N1CCN(CC(=O)N2CCCCC2)CC1	/	.	/	/	/	/
Cn1cc(CC(=O)NCCN2CCOCC2)c2ccccc21	.	.	-31.9	.	.	.
COc1ccc(CCNCc2cc(C)n(-c3ccc(OC)cc3)c2C)cc1	55	.	.	.	.	.
COc1ccc(-c2[nH]nc3c2C(c2ccc(N(C)C)cc2)C2=C(CC(C)(C)CC2=O)N3)cc1 (stereo unspecified)	/	.	/	/	/	/
CCCCNC(=O)C1CC(=O)N(C2CCCCC2)C1 (stereo unspecified)	31.5	.	.	.	.	.
CC(C)c1ccc2nc3sc(C(=O)N4CCc5ccccc5C4)c(N)c3cc2c1	31	.	.	.	.	.
Cc1cccc(CNC(C)CN2CCCCC2)c1 (stereo unspecified)	/	.	/	/	/	/
Cc1ccc(S(=O)(=O)c2nnn3c2nc(N2CCC(C(N)=O)CC2)c2cc(Cl)ccc23)cc1C	.	.	-33.2	.	.	.
CSc1nnc(C)c(/C=C/Nc2ccc(Cl)cc2)n1	80	.	.	.	.	31
COc1ccc(CCC(=O)NNC(=O)Nc2cccc(Cl)c2)cc1	.	.	.	.	.	.
O=C(CNC(=O)Cn1ccc2ccccc2c1=O)NCCCN1CCN(c2cccc(Cl)c2)CC1	.	.	-37	.	.	.
O=C1c2ccccc2C(=O)N1c1cccc(O)c1	/	.	/	/	/	/
SMILES	D1 ag	LDHA block	D1 antag	TRHR enhancer	D1 potentiator	TRHR agonist
Cc1cc(=O)oc2cc(OCC(=O)N3CCc4sccc4C3c3ccccc3)ccc12 (stereo unspecified)	/	.	/	/	/	/
COc1ccc(-c2coc3c(C)c(OCCN4CCC(C(N)=O)CC4)ccc3c2=O)cc1	/	.	/	/	/	/
CC1CC(C)CN(c2oc(-c3ccco3)nc2C#N)C1 (stereo unspecified)	.	.	-46	.	.	.
CC1Cc2ccccc2N1Cc1cc(=O)c(OCC(=O)Nc2ccccc2)co1 (stereo unspecified)	.	.	-33	.	.	.
N#Cc1cccc(C#N)c1Oc1ccc(S(=O)(=O)Nc2ccc(Cl)cc2)cc1	.	.	-38	.	.	.
Cc1c(Cl)cccc1NCC(=O)N1CCNC1=O	/	.	/	/	/	/
O=C(c1cccc2ccccc12)N(Cc1ccc2[nH]ccc2c1)C1CC1	/	.	/	/	/	/
O=C(CNc1cc(S(=O)(=O)N2CCCC2)ccc1OCC(F)(F)F)Nc1cc(Cl)cc(Cl)c1	.	/	.	.	.	.
O=C(CN1C(=O)S/C(=C\c2cc(Cl)c(O)c(Cl)c2)C1=O)Nc1ccccc1	48	.	.	.	.	.
CC(C)(C)NC(=O)C1CCC(CNS(=O)(=O)c2cccc3nsnc23)CC1 (stereo unspecified)	.	.	.	.	.	.
O=C(Nc1ccc(F)c(Cl)c1)c1cccc2ccccc12	/	.	/	/	/	/
CC(C)Cc1noc(CSc2nc(-c3ccco3)nc3ccccc23)n1	/	.	/	/	/	/
CS(=O)(=O)N(Cc1ccccc1)c1ccc(C(=O)Nc2ccccc2C(=O)O)cc1	.	.	.	.	.	.
CCOC(=O)C1=C(C)Nc2ccccc2N=C1NC(=O)Cc1ccc(Br)cc1	.	.	.	.	.	.
N#CC1(Br)C(=N)c2ccccc2CC12CCCCC2 (stereo unspecified)	/	.	/	/	/	/
CCCCCCCCCCCCCCCC(=O)OC(CC(=O)O)C[N+](C)(C)C (stereo unspecified)	75	.	-34	.	.	.
CCOc1ccccc1NC(=O)Cc1csc(COc2cccc(C)c2)n1	68	.	.	.	.	.
CNC(=O)NC(=O)Cn1nnc(-c2ccc(F)c(C)c2)n1	/	.	/	/	/	/
CSc1ccccc1NC(=O)c1ccncc1	.	.	.	.	.	.
Cn1nc(C(=O)NCc2ccccc2)cc1C(=O)NCc1ccccc1	.	.	.	.	.	.
CCOC(=O)C1=C(C)NC(=O)CC1C(=O)Nc1cc(Cl)cc(Cl)c1 (stereo unspecified)	/	-61	/	/	/	/
COc1ccc(-c2nnc(SCC(=O)Nc3cc(F)ccc3C)o2)cc1	.	.	-38.7	.	/	.
CCc1ccc(S(=O)(=O)Nc2ccc(Cl)cn2)cc1	.	.	-91.8	.	.	.
O=S(=O)(Nc1ccc(Cl)cn1)c1ccc(Cl)cc1	.	.	.	.	.	.
CSc1nnc(C)c(/C=C/Nc2ccc(F)cc2)n1	32	.	.	.	.	.
SMILES	D1 ag	LDHA block	D1 antag	TRHR enhancer	D1 potentiator	TRHR agonist
CCOc1ccc(S(=O)(=O)Nc2ccc(C(=O)NCC(c3ccco3)N3CCCCC3)cc2)cc1 (stereo unspecified)	33	.	.	.	.	.
Cc1cnc(NC(=O)c2ccc3c(c2)C(=O)N(Cc2cccnc2)C3=O)s1	.	.	-33	.	.	.
O=C(Nc1cccc(Cl)c1)Nc1nccs1	.	.	.	.	.	.
Cn1c(N)c(C(=O)COC(=O)CCC2CCCC2)c(=O)n(C)c1=O	.	.	.	.	.	.
COc1cc(C(=O)NCCc2cn3ccccc3n2)cc(OC)c1OC	.	.	.	30	.	.
O=C(c1ccoc1)N1CCCC(N2CCN(c3cccc(Cl)c3)CC2)C1 (stereo unspecified)	.	.	-46	.	.	.
Cc1ccnc(N/C=C(\C#N)c2nc(-c3cccc(Br)c3)cs2)c1	160.1	.	-35.8	.	.	.
